Test in all cases: DAPPL (digital affinity profiling via proximity ligation, sequencing); 10 mM Tris-HCl pH 7.5, 50 mM NaCl, 1 mM DTT, 4% glycerol, room temperature, 30 min; GST-TFs on glutathione beads, 16-mer random dsDNA library, 0.1% formaldehyde crosslink after washing; high values mean tight binding
The target of one test is T1, FLI1 (Homo sapiens, UniProt Q01543 1-452).
T1 sequence: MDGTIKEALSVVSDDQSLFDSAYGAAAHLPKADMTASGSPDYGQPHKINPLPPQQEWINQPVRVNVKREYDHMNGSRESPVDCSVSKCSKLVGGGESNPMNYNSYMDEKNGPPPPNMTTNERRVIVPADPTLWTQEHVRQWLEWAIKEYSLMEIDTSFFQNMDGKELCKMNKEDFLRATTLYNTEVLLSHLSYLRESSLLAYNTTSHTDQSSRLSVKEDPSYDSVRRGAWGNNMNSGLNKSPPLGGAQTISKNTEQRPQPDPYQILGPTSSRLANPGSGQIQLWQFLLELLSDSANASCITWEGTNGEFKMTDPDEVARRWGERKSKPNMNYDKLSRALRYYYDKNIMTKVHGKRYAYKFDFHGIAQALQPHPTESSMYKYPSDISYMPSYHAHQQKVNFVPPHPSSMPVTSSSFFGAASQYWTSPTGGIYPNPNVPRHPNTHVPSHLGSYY
Conditions: protein: recombinant; tags: N-terminal GST; dsDNA, one strand shown. The method in brief: (§1)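 Sequencing on an Illumina NextSeq500 followed washing, crosslinking with 0.1% formaldehyde, proximity ligation (BsaI/T4 ligase, 1 h, 37 °C) and PCR amplification of pools that had been incubated for 30 min at room temperature with 200 nmole of a random double-stranded 16-mer DNA library in Tris/NaCl/DTT/glycerol buffer. Each pool held DNA-barcoded human transcription factors, expressed in yeast as GST fusions and captured on glutathione beads, plus a tag-only sample. Binding signal is a hexamer's read frequency for a factor divided by its frequency in the tag-only sample.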

Another test concerns the target T2, ELK1 (Homo sapiens, UniProt P19419 1-428).
T2 sequence: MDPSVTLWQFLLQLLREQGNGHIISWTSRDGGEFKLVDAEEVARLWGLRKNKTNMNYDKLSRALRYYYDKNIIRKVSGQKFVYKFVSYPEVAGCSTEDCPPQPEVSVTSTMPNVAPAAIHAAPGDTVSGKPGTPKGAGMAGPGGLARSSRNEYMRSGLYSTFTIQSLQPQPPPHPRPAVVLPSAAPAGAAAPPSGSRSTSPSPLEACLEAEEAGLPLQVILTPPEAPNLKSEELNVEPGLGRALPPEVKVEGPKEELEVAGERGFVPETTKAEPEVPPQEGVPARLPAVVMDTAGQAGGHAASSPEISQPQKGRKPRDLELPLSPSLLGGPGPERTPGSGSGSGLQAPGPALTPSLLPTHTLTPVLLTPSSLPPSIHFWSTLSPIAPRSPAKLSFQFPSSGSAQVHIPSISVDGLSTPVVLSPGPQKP
Conditions: protein: recombinant; tags: N-terminal GST; dsDNA, one strand shown. In outline:
as §1

For a further test, the target named is T3, GABPA (Homo sapiens, UniProt Q06546 1-454).
T3 sequence: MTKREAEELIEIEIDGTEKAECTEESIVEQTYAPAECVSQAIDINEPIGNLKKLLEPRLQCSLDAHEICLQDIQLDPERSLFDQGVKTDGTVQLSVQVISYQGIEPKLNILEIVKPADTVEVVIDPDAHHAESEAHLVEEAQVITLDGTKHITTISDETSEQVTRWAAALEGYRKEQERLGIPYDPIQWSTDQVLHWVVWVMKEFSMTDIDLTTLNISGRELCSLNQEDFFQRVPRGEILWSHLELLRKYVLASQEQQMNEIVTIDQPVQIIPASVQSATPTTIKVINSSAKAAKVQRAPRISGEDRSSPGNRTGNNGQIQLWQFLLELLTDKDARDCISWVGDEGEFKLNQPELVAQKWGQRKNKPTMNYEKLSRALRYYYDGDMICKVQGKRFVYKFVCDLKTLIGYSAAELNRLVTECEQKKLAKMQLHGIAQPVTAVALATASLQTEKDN
Conditions: protein: recombinant; tags: N-terminal GST; dsDNA, one strand shown. In outline: as §1

The target of a further test is T4, ERG (Homo sapiens, UniProt P11308 1-479).
T4 sequence: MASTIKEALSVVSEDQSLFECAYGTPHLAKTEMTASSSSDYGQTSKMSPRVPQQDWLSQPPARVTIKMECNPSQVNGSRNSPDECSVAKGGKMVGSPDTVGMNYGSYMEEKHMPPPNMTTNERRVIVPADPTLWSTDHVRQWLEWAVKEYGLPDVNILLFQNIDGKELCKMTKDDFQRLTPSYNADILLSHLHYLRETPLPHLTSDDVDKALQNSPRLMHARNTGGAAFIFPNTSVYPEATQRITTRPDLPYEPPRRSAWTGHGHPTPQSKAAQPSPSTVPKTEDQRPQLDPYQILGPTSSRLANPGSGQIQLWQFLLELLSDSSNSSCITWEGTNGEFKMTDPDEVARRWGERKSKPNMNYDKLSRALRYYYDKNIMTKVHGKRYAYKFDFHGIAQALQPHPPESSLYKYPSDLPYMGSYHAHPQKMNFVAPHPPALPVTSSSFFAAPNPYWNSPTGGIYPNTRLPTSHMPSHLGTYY
Conditions: protein: recombinant; tags: N-terminal GST; dsDNA, one strand shown. In outline: as §1

The next test deals with ELF1 (Homo sapiens, UniProt P32519 1-619). Conditions: protein: recombinant; tags: N-terminal GST; dsDNA, one strand shown. The method in brief:
as §1

Another test has as its target T5, EHF (Homo sapiens, UniProt Q9NZC4 1-300).
T5 sequence: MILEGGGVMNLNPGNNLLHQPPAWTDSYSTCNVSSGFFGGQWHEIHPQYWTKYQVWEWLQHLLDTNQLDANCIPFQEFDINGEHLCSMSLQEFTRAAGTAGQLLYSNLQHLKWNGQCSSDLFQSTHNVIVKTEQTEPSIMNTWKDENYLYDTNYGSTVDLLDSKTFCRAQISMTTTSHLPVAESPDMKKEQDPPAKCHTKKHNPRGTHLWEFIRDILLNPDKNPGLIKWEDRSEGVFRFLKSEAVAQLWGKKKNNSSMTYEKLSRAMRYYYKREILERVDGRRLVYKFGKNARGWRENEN
Conditions: protein: recombinant; tags: N-terminal GST; dsDNA, one strand shown. In outline:
as §1

Another test concerns the target SPI1 (Homo sapiens, UniProt P17947 1-270). Conditions: protein: recombinant; tags: N-terminal GST; dsDNA, one strand shown. In outline:
as §1

In another test the target is SPIB (Homo sapiens, UniProt Q01892 1-262). Conditions: protein: recombinant; tags: N-terminal GST; dsDNA, one strand shown. The method in brief: as §1
Another test has as its target T6, ELK3 (Homo sapiens, UniProt P41970 1-407).
T6 sequence: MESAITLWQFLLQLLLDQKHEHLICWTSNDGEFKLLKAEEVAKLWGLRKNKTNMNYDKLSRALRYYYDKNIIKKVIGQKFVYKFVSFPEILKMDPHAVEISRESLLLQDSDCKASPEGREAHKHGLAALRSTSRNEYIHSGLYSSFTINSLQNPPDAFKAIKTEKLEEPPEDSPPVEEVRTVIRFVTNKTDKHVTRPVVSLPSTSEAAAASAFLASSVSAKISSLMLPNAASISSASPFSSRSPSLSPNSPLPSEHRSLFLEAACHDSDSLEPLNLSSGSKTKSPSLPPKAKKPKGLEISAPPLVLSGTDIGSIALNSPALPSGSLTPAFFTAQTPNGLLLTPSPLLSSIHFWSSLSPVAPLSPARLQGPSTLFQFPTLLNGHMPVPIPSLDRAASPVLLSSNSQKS
Conditions: protein: recombinant; tags: N-terminal GST; dsDNA, one strand shown. The method in brief: as §1

A further test addresses T7, FEV (Homo sapiens, UniProt Q99581 1-238).
T7 sequence: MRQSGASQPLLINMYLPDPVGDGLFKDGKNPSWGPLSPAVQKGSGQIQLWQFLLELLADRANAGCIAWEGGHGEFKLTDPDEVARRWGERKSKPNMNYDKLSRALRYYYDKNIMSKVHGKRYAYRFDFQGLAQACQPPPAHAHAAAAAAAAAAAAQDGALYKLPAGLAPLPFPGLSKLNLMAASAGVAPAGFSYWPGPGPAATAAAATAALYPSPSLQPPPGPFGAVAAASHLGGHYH
Conditions: protein: recombinant; tags: N-terminal GST; dsDNA, one strand shown. In outline: as §1

The next test has as its target ETV5 (Homo sapiens, UniProt P41161 1-510). Conditions: protein: recombinant; tags: N-terminal GST; dsDNA, one strand shown. The method in brief: as §1
For a further test, the target named is HSF1 (Homo sapiens, UniProt Q00613 1-529). Conditions: protein: recombinant; tags: N-terminal GST; chain copies: 3; dsDNA, one strand shown. The method in brief:
as §1

In another test the target is T8, SPIC (Homo sapiens, UniProt Q8N5J4 1-248).
T8 sequence: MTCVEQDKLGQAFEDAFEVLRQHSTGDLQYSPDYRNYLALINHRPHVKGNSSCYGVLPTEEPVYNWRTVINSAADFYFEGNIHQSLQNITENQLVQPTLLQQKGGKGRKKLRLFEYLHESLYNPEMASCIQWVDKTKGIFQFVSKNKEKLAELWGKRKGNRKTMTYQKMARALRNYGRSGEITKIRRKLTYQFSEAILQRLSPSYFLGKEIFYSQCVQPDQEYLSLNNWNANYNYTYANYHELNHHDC
The settings on record: protein: recombinant; tags: N-terminal GST; dsDNA, one strand shown. In outline:
as §1

In a further test the target is ELF4 (Homo sapiens, UniProt Q99607 1-663). The settings on record: protein: recombinant; tags: N-terminal GST; dsDNA, one strand shown. In outline: as §1
Another test concerns the target T9, ELK4 (Homo sapiens, UniProt P28324-2 1-405).
T9 sequence: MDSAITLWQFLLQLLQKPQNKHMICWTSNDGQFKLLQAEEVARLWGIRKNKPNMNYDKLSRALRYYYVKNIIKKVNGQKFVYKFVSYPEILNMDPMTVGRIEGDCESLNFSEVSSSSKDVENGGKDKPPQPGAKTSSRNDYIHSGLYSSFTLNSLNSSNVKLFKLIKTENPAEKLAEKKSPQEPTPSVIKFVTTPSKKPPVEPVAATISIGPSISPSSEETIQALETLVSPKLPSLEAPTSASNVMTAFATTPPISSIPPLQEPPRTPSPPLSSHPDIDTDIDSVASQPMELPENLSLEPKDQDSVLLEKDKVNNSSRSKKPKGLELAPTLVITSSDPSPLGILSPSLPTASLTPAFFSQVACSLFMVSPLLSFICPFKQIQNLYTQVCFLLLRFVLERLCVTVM
The settings on record: protein: recombinant; tags: N-terminal GST; dsDNA, one strand shown. In outline: as §1

A further test addresses T10, ETV2 (Homo sapiens, UniProt O00321 1-342).
T10 sequence: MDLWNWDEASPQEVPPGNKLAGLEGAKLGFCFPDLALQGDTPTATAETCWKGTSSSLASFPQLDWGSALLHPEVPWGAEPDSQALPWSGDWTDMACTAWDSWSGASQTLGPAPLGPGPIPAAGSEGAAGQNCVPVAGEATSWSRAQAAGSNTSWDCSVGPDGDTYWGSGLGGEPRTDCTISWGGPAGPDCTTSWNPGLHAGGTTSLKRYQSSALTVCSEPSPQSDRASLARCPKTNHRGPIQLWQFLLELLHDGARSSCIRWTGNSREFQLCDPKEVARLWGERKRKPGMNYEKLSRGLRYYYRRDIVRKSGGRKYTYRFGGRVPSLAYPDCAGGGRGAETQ
Conditions: protein: recombinant; tags: N-terminal GST; dsDNA, one strand shown. The method in brief:
as §1

The next test has as its target T11, ELF3 (Homo sapiens, UniProt P78545 1-371).
T11 sequence: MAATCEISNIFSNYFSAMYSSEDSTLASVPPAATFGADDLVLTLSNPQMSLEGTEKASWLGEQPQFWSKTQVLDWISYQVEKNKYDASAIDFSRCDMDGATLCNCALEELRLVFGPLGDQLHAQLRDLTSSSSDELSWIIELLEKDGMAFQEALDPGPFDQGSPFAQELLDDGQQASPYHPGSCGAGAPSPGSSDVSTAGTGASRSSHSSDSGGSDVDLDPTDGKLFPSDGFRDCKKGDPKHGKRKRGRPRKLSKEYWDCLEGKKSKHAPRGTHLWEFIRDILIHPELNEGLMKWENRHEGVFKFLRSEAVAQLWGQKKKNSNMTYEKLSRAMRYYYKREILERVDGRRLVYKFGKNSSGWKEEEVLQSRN
The settings on record: protein: recombinant; tags: N-terminal GST; dsDNA, one strand shown. The method in brief: as §1

For another test, the target named is ETV1 (Homo sapiens, UniProt P50549 1-477). The settings on record: protein: recombinant; tags: N-terminal GST; dsDNA, one strand shown. In outline: as §1
Sequence of ETV1 (P50549 whole entry): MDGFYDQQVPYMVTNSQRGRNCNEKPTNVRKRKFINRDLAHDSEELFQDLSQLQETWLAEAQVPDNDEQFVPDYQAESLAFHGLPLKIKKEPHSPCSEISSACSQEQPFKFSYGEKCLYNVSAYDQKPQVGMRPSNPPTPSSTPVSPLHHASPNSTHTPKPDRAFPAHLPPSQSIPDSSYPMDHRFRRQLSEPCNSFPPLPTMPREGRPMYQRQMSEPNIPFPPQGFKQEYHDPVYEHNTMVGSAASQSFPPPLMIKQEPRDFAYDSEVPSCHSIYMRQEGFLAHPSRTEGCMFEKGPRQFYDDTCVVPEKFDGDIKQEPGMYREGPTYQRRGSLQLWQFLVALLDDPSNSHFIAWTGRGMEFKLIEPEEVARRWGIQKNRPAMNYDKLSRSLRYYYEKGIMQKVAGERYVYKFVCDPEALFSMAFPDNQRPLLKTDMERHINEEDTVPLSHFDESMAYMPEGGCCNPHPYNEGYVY

Sequence of ELF4 (Q99607 whole entry): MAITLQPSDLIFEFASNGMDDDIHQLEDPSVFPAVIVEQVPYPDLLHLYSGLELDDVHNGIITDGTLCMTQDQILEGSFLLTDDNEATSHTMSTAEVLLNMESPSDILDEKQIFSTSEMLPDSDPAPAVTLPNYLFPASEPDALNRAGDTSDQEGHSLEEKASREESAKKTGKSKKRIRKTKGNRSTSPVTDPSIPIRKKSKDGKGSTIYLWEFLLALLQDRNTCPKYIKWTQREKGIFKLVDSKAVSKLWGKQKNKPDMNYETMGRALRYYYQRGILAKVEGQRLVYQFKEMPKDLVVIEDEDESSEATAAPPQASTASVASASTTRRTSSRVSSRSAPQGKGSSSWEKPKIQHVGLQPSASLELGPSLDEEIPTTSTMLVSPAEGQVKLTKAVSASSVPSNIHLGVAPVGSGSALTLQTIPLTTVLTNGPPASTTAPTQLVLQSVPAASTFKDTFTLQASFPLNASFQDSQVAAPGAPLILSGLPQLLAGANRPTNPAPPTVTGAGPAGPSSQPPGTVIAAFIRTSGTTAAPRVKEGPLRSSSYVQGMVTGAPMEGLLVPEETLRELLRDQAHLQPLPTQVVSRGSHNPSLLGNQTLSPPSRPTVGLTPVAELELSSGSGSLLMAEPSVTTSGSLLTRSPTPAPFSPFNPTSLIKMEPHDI
Sequence of ETV5 (P41161 whole entry): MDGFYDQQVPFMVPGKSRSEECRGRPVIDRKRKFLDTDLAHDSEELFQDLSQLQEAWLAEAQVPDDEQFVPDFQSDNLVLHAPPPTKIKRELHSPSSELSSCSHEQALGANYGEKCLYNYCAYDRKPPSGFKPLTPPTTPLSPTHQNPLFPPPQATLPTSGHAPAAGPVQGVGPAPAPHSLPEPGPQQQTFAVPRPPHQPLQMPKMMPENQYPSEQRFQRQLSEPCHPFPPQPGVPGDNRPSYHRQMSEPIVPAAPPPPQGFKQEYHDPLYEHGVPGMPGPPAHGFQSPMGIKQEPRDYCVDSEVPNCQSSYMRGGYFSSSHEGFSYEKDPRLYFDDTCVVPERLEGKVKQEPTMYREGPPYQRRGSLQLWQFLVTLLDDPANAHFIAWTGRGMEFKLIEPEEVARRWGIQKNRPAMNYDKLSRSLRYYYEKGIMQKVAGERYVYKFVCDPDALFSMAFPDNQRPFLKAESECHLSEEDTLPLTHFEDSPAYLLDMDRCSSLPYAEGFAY
Sequence of SPIB (Q01892 whole entry): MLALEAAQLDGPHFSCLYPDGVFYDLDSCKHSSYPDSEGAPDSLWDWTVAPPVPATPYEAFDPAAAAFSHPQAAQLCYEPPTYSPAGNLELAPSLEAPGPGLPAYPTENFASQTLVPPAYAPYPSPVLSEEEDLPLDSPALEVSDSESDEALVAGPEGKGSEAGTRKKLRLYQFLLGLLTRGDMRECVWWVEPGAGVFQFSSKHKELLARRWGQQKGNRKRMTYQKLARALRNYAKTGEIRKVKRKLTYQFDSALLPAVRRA
Sequence of HSF1 (Q00613 whole entry): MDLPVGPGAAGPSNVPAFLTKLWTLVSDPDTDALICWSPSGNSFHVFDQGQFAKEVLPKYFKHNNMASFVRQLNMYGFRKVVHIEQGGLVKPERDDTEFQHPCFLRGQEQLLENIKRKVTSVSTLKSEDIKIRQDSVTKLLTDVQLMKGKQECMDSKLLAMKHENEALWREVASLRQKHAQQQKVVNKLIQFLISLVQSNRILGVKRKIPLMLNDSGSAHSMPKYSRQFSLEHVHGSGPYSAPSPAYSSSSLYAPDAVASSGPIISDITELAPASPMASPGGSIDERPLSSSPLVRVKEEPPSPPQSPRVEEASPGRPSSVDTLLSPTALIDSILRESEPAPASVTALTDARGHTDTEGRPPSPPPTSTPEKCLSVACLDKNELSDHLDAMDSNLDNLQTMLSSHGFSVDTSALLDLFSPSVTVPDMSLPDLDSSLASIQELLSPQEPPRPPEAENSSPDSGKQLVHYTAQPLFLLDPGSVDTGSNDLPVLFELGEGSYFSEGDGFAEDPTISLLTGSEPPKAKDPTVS
Sequence of ELF1 (P32519 whole entry): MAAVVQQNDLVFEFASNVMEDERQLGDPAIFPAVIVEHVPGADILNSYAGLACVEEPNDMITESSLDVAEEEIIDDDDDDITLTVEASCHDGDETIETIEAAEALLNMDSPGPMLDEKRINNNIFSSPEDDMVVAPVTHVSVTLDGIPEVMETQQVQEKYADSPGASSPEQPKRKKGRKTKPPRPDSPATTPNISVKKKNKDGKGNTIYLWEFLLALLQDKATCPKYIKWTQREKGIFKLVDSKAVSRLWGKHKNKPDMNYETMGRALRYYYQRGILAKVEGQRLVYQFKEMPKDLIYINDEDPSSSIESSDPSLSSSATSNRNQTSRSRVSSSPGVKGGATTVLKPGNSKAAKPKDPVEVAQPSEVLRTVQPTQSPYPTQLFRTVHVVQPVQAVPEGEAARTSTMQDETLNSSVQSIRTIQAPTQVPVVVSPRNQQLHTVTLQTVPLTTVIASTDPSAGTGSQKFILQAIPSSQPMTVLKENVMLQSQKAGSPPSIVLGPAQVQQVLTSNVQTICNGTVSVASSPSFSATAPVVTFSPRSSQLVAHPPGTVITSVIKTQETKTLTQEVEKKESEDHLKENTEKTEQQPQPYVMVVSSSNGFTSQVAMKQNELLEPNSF

On to CGCGTC, for which the binding signal with FLI1 was 1.33 fold enrichment (6-mer frequency, TF over GST control); with ELK1, 1.24 fold enrichment (6-mer frequency, TF over GST control); with GABPA, 1.26 fold enrichment (6-mer frequency, TF over GST control); in the test with ERG, 1.27 fold enrichment (6-mer frequency, TF over GST control); with ELF1, 1.28 fold enrichment (6-mer frequency, TF over GST control); in the test with EHF it was 1.25 fold enrichment (6-mer frequency, TF over GST control). The binding signal with SPI1 is 1.27 fold enrichment (6-mer frequency, TF over GST control); with SPIB, 1.32 fold enrichment (6-mer frequency, TF over GST control); with ELK3, 1.08 fold enrichment (6-mer frequency, TF over GST control); with FEV it was 1.2 fold enrichment (6-mer frequency, TF over GST control); with ETV5 it was 1.06 fold enrichment (6-mer frequency, TF over GST control); with HSF1 it was 1.02 fold enrichment (6-mer frequency, TF over GST control). In addition, the binding signal with SPIC is 1.39 fold enrichment (6-mer frequency, TF over GST control); in the test with ELF4, 1.19 fold enrichment (6-mer frequency, TF over GST control); in the test with ELK4, 1.48 fold enrichment (6-mer frequency, TF over GST control); in the test with ETV2 it was 1.35 fold enrichment (6-mer frequency, TF over GST control); with ELF3, 1.44 fold enrichment (6-mer frequency, TF over GST control); with ETV1, 1.22 fold enrichment (6-mer frequency, TF over GST control).
